# Measured values reported in PubChem BioAssay.
# Calls of active or inactive are those of the source.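 How the source made its calls: active means calcium signal rise more than 3 SD above the low-dose agonist control mean, in both duplicate plates and the primary screen; inactive means the rest.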
# Assay: nonspecific potentiation of DAMGO calcium response – cell-based, HEK293 mu-opioid receptor line, counter-screen for TRPC4 allosteric potentiator project, confirmation (AID 449724);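 further: HEK293 cells carrying mu-opioid receptor only with no TRPC4 channel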
# Conditions: HEK293 mu-opioid receptor cells, Fluo-4 calcium flux, at 10 µM, compound added before EC20 DAMGO stimulus
row,Compound,outcome
1,CC(C)C(=O)N1CCN(c2nc(-c3ccccc3)c3c(c2C#N)CCCC3)CC1,inactive
2,CC(=O)n1cc([C@@H]2C=C(C(=O)NCc3ccccc3)O[C@H](OCc3ccc(CO)cc3)C2)c2ccccc21,inactive
3,CCN1CCN(c2nc(N)c([N+](=O)[O-])c(Nc3ccc(C)c(C)c3)n2)CC1,inactive
4,CN1/C(=C\C=[N+](C)c2ccccc2)C(C)(C)c2ccccc21,inactive
5,COc1cc(NC(=O)C(C)Oc2ccccc2)cc(OC)c1 (stereo not drawn),inactive
6,CCCCc1ccc(NC(=O)CSc2nnc(C)c(=O)n2N)cc1,inactive
7,O=C(COc1ccc(Br)cc1Cl)c1ccc[nH]1,inactive
8,Clc1cc(/C=N\NC2=NCCN2)cc(Cl)n1,inactive
9,Cc1cc(OCC(=O)N2CCCC2)cc(C)c1Cl,inactive
10,CCOC(=O)CC(NS(=O)(=O)c1ccc(OC)c(C)c1)c1cccc([N+](=O)[O-])c1 (stereo not drawn),inactive
11,O=C(COc1coc(CN2CCN(c3ccccc3F)CC2)cc1=O)Nc1ccccc1,inactive
12,CN(C)CCCNC(=O)/C=C/c1ccc(OCc2c(F)cccc2Cl)cc1,inactive
13,CC(C)c1cccc(OCCCCN(C)C)c1,inactive
14,CNc1oc(-c2ccccc2Cl)nc1P(=O)(c1ccccc1)c1ccccc1,inactive
15,Cc1ccc(C(=O)C[n+]2cccc3cc(C)ccc32)cc1,inactive
16,CCCN1CCN(C(=S)NCc2ccc(Cl)cc2)CC1,inactive
17,CC(=O)Nc1nc(-c2ccc3c(c2)CCN3C(=O)C2CC2)c(C)s1,inactive
18,COC(=O)c1ccccc1NC(=O)CCC(=O)N1CC(C)Oc2ccc(C)cc21 (stereo not drawn),inactive
